# Compound activity: PubChem BioAssay, National Center for Advancing Translational Sciences (NCATS)
# Hits are enriched below; roughly 3% of the tested compounds scored in any of these assays.
# DRD3 antagonist = antagonists of human D3 dopamine receptor. 2.5% of 360,000 active. max response, negative = inhibition, %. P35462. D3R cells, DiscoveRx beta-arrestin luminescence, antagonist mode; hits give low values; in the data active = max response below about -50%; also: % is scaled to controls: 0 for no effect and ±100 for the full control effect
# Target sequence (P35462 whole entry, looked up): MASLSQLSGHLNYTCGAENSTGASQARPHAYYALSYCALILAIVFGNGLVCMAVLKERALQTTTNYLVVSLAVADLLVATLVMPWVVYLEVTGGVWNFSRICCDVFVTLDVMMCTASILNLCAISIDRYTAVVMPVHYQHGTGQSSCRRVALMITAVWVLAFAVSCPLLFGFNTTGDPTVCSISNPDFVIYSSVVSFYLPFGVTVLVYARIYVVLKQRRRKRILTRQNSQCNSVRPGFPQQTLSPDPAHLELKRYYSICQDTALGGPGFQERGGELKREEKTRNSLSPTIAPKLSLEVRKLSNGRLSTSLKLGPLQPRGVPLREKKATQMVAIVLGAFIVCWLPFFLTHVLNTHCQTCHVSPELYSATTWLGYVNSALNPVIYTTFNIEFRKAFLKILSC
#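 Cells plated overnight at 1500 cells/well, then exposed to library compounds with dopamine controls for 90 minutes at 37 degrees C. DiscoveRx reagent added for 30–60 minutes at room temperature; luminescence read, quantitative HTS format.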
# Nrf2 ARE act = activates Nrf2 signaling. AID 624171. AREc32 ARE-luciferase reporter (MCF7-derived line), luminescence, 24 h. 0.31% of 410,000 active. Potency, µM (doses to about 46.1 µM), for inactives: at the highest dose activation, usual class: activators; also: potency is read from the fitted curve at half-maximal effect; % of control where 0% means no effect; nearly all actives have a fitted effect of over 65% in size
#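 Reporter line AREc32 (ARE-Fluc), seeded overnight in OPTI-MEM with 5% FBS; compound pin-transferred, 24 hr at 37 deg C, 5% CO2; luminescent read-out.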
# D3 ag = D3 dopamine receptor (human) agonism. P35462. D3R DiscoveRx beta-arrestin cells, luminescence, 90 min. max activation, %. 0.58% of 410,000 active. AID 652048; in the data active = max activation above about 30%; also: 0% is about no effect
#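 Agonist mode: compounds and dopamine controls were applied to plated cells for 90 min at 37 degrees C after an overnight attachment at 1500 cells/well. Luminescent read-out followed 30 - 60 minutes at room temperature with DiscoveRx detection reagent.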
# GRP78 ERSR act = induces the endoplasmic reticulum stress response in human glioma cells. 0.02% of 420,000 active. U87-MG GRP78 promoter luciferase reporter, 16 h. Potency, µM, for inactives: at the highest dose activation, usual class: activators; also: potency is read from the fitted curve at half-maximal effect; series mostly up to about 76 µM; % of control where 0% means no effect; nearly all actives have a fitted effect of over 35% in size
#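 ERSR induction read as luciferase luminescence (Bright-Glo, 10 min at room temperature) in stably transfected human U87-MG glioma cells exposed to compounds for 16 h, using GRP78 as sensor.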
# * marks the source's active call; other numbers are inactive results; . = no result shown; ! = not confirmed by another sample. Unless noted, calls follow the shape of the dose curve; as a rule, active = well fitted curve in the direction sought with a large enough effect; inconclusive = small, poorly fitted or top-dose-only effect, or another doubt; inactive = no such curve, though single readings can be large; an effect the other way counts as inactive or inconclusive.
SMILES,DRD3 antagonist,Nrf2 ARE act,D3 ag,GRP78 ERSR act
O=C(NCCCO)c1cc2ccccc2[nH]1,-8,0%,-5,-4%
Cc1c(N/N=C(\C#N)C(=O)c2ccc(Cl)cc2)c(=O)n(-c2ccccc2)n1C,-80*,3%,-23,-7%
COc1ccccc1N1CCN(C2CCCN(C(=O)c3cccc(-c4ccco4)c3)C2)CC1 (configuration not stated),-66*,13%,-13,-4%
COc1ccc(/C=N/Nc2ncccc2[N+](=O)[O-])c(OC)c1,-54*,0%,-3,-6%
O=C(CN1CCN(Cc2ccc(Cl)cc2)C1=O)NCCCN1CCOCC1,0,-1%,-1,-3%
Clc1ccc(N2CCN(Cc3ccc(Br)o3)CC2)cc1,-52*,0%,-22,-5%
O=C(Cn1c2[n+](c3ccc(C(F)(F)F)cc31)CCCCC2)c1cccc([N+](=O)[O-])c1,-89*,2%,-12,-3%
CCC(C)NCCOc1cc(C)cc(C)c1C (configuration not stated),-69*,-1%,-15,-4%
COC(=O)c1ccccc1NC(=O)COc1ccccc1C(=O)Nc1ccccc1,.,.,.,-2%
